Consider 35 compounds from PubChem BioAssay (NCATS).

The nature of assay [1]: P-glycoprotein substrates identified in KB-3-1 adenocarcinoma cell line, qHTS therapeutic library screen (AID 1346986). Note: nearly all actives have a fitted effect of over 60% in size. The note with it: KB-3-1 parental cells viability, CellTiter-Glo, 72 h. The essentials: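 Counter-screen: cherry-picked hits retested in the KB pair and in HEK-293 pcDNA/MDR-19 cells ± tariquidar. Primary screen used 72 h CellTiter-Glo viability in KB-3-1 and KB-8-5-11.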

The nature of assay [2]: P-glycoprotein substrates identified in KB-8-5-11 adenocarcinoma cell line, qHTS therapeutic library screen (AID 1346987). Note: nearly all actives have a fitted effect of over 65% in size. Note: potency is the fitted concentration of half-maximal effect. The note with it: KB-8-5-11 (P-gp overexpressing) viability, CellTiter-Glo, 72 h; series mostly up to 44.5 µM. The gist of the method:
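KB-8-5-11: colchicine-selected sub-line of KB-3-1 over-expressing P-gp; assay medium lacked colchicine. 72 h drug exposure at 37 degree C, CellTiter-Glo.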

Records with an inconclusive call do not appear. Entries that show only a call come without a potency. Calls of active or inactive are those of the source. Calls come from the whole dose curve; as a rule, active = well fitted curve in the direction sought with a large enough effect; inconclusive = small, poorly fitted or top-dose-only effect, or another doubt; inactive = no such curve, though single readings can be large; an effect the other way counts as inactive or inconclusive.

Take `CN[C@@H]1[C@H](O[C@H]2[C@H](O[C@H]3[C@H](O)[C@@H](O)[C@H](N=C(N)N)[C@@H](O)[C@@H]3N=C(N)N)O[C@@H](C)[C@]2(O)C=O)O[C@@H](CO)[C@H](O)[C@H]1O`: the result in assay [1] was inactive.
Turning to `Oc1ccc(Cl)c2c1CCC2`, the Potency result in assay [2] is “inactive”.
On the same count and under the same terms, as for `CC(=O)[C@@]1(O)CC[C@H]2[C@@H]3C=C(Cl)C4=CC(=O)[C@@H]5C[C@@H]5[C@]4(C)[C@H]3CC[C@@]21C`, the entry is “inactive”; as for `C=C1CC[C@H](O)CC1=C/C=C1\CCC[C@]2(C)[C@@H]([C@H](C)/C=C/[C@H](C)C(C)C)CC[C@@H]12`, “inactive”.
The same measure, in the same setting: as for `O=C(NNCNNC(=O)c1ccncc1)c1ccncc1`, the entry is “inactive”; as for `N=C(N)c1ccc(/C=C/c2ccc(C(=N)N)cc2O)cc1`, 18.4 µM (active).
Still for that read-out and setting: with `COc1ccc([C@@H]2CC(=O)c3c(O)cc(O[C@@H]4O[C@H](CO[C@@H]5O[C@@H](C)[C@H](O)[C@@H](O)[C@H]5O)[C@@H](O)[C@H](O)[C@H]4O)cc3O2)cc1O` the entry was “inactive”.
Regarding `CCCCCCCCCCCCCCCCCCOCC(COP(=O)([O-])OCC[N+](C)(C)C)OC` (stereo not given), the Potency entry in assay [2] was “inactive”.
Same read-out and setting: as for `CCCCCCCCCc1ccc(OCCOCCO)cc1`, the figure is 4.61 µM (active); as for `C#C[C@]1(O)CC[C@@H]2[C@H]3CCC4=CC(=O)CC[C@H]4[C@H]3C(=C)C[C@@]21CC`, “inactive”; as for `COC1[C@@H](O[C@@H]2O[C@H](C)[C@@H](O[C@H]3C[C@@](C)(O)[C@H](OC(=O)CC(C)C)[C@H](C)O3)[C@H](N(C)C)[C@H]2O)[C@@H](CC=O)C[C@@H](C)[C@@H](O)/C=C/C=C/C[C@@H](C)OC(=O)C[C@H]1OC(C)=O` (stereo not given in full), “inactive”.
On the same count and under the same terms, with `O=C1NCCN1c1ncc([N+](=O)[O-])s1` the entry was “inactive”; with `O=P(O)(O)OP(=O)(O)OP(=O)(O)O`, “inactive”.
In the case of `NC(=O)CC[C@@H]1NC(=O)[C@H](Cc2ccccc2)NC(=O)[C@H](Cc2ccc(O)cc2)NC(=O)[C@@H](N)CSSC[C@@H](C(=O)N2CCC[C@H]2C(=O)N[C@@H](CCCN=C(N)N)C(=O)NCC(N)=O)NC(=O)[C@H](CC(N)=O)NC1=O`, the Potency entry in assay [2] is “inactive”.
Still for that read-out and setting: with `C[C@@](Cc1ccc(O)c(O)c1)(NN)C(=O)O` the entry was “inactive”; with `OCl`, “inactive”; with `CCOC(=S)SSC(=S)OCC`, “inactive”.
With `C[C@@H]1C/C=C/C=C/C=C/C=C/[C@H](O[C@@H]2O[C@H](C)[C@@H](O)[C@H](N)[C@@H]2O)C[C@@H]2O[C@](O)(C[C@@H](O)C[C@H]3O[C@@H]3/C=C/C(=O)O1)C[C@H](O)[C@H]2C(=O)O`, the Potency entry in assay [2] was “inactive”.
`C[C@]12CC[C@@H]3c4ccc(O)cc4CC[C@H]3[C@@H]1CC[C@@H]2OP(=O)(O)O`: the Potency in assay [2] was 20.6 µM (active).
In the case of `Cc1ncc(C[n+]2csc(CCOP(=O)(O)O)c2C)c(N)n1`, the Potency result in assay [2] was “inactive”.
Same read-out and setting: as for `C[C@H]1[C@@H](OC(=O)CCC(=O)O)O[C@@H]2OC3(C)CC[C@H]4[C@H](C)CC[C@@H]1[C@@]24OO3`, the figure is 4.61 µM (active); as for `C=CC1=C(C(=O)O)N2C(=O)[C@@H](NC(=O)/C(=N\O)c3csc(N)n3)[C@H]2SC1` (stereo in doubt), “inactive”; as for `O=P(O)(O)CP(=O)(O)O`, “inactive”.
Same read-out and setting: as for `CCN(CC)CCOC(=O)c1cccnc1`, the entry is “inactive”; as for `Nc1nc(NC2CC2)c2ncn([C@@H]3C=C[C@@H](CO)C3)c2n1`, “inactive”; as for `CC[C@H]1NC(=O)[C@@H](NC(=O)c2ncccc2O)[C@@H](C)OC(=O)[C@H](c2ccccc2)NC(=O)[C@@H]2CC(=O)CCN2C(=O)[C@H](Cc2ccccc2)N(C)C(=O)[C@@H]2CCCN2C1=O`, “inactive”.
On the same count and under the same terms, with `CO[C@H]1O[C@@H]2O[C@@]3(C)CC[C@H]4[C@H](C)CC[C@@H]([C@H]1C)[C@@]24OO3` the entry was “inactive”.
As to `CC(O)[C@H]1CC[C@H]2[C@@H]3CC[C@@H]4C[C@@H](O)CC[C@]4(C)[C@H]3CC[C@]12C` (stereo not given in full), the Potency in assay [2] is 6.51 µM (active).
On the same count and under the same terms, with `O=C(Cc1cccs1)N[C@@H]1C(=O)N2C(C(=O)[O-])=C(C[n+]3ccccc3)CS[C@H]12` the entry was “inactive”; with `O=C(O)[C@H]1C(=CCO)O[C@H]2CC(=O)N12`, “inactive”; with `Cc1cc2nc3c(=O)[nH]c(=O)nc-3n(C[C@H](O)[C@H](O)[C@H](O)COP(=O)(O)OP(=O)(O)OC[C@H]3O[C@@H](n4cnc5c(N)ncnc54)[C@H](O)[C@@H]3O)c2cc1C`, “inactive”.
Same read-out and setting: as for `Nc1ncnc2c1ncn2[C@H]1CC[C@@H](CO)O1`, the entry is “inactive”.
Still for that read-out and setting: as for `CO/N=C(\C(=O)N[C@@H]1C(=O)N2C(C(=O)O)=CCS[C@H]12)c1csc(N)n1`, the entry is “inactive”; as for `CNCC(=O)N[C@@H](CCCN=C(N)N)C(=O)N[C@H](C(=O)N[C@@H](Cc1ccc(O)cc1)C(=O)N[C@H](C(=O)N[C@@H](Cc1cnc[nH]1)C(=O)N1CCC[C@H]1C(=O)N[C@@H](C)C(=O)O)C(C)C)C(C)C`, “inactive”; as for `CC(=O)O[C@@H]1CC2CCC1(C)C2(C)C` (stereo not given in full), “inactive”.
